What all share (assay): DAPPL (digital affinity profiling via proximity ligation, sequencing); 10 mM Tris-HCl pH 7.5, 50 mM NaCl, 1 mM DTT, 4% glycerol, room temperature, 30 min; GST-TFs on glutathione beads, 16-mer random dsDNA library, 0.1% formaldehyde crosslink after washing; high values mean tight binding
One assay addresses T1, FEV (Homo sapiens, UniProt Q99581 1-238).
T1 sequence: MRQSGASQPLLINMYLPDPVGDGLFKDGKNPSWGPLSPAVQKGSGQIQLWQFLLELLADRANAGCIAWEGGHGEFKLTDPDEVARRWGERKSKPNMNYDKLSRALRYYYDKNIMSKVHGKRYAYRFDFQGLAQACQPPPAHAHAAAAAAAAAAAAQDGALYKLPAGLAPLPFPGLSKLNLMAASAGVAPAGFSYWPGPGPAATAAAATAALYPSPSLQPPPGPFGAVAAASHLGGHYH
Particulars: protein: recombinant; tags: N-terminal GST; dsDNA, one strand shown. The procedure, abridged: (§1)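 Human transcription factors fused to GST were expressed in yeast, captured on glutathione beads, given DNA barcodes and pooled with a GST-only negative control. Pools were incubated with 200 nmole of a 16-mer random double-stranded DNA library in Tris/NaCl/DTT/glycerol buffer at room temperature for 30 min. They were then washed, crosslinked with 0.1% formaldehyde, proximity-ligated (BsaI/T4 ligase, 1 h, 37 °C), PCR-amplified and sequenced on an Illumina NextSeq500. Binding signal is each 6-mer's read frequency for a factor divided by its frequency for the GST control.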

Another assay concerns the target ETV5 (Homo sapiens, UniProt P41161 1-510). Particulars: protein: recombinant; tags: N-terminal GST; dsDNA, one strand shown. The procedure, abridged:
as §1

The target of a further assay is HSF1 (Homo sapiens, UniProt Q00613 1-529). The conditions noted are these: protein: recombinant; tags: N-terminal GST; chain copies: 3; dsDNA, one strand shown. In a few lines: as §1
A further assay concerns the target T2, SPIC (Homo sapiens, UniProt Q8N5J4 1-248).
T2 sequence: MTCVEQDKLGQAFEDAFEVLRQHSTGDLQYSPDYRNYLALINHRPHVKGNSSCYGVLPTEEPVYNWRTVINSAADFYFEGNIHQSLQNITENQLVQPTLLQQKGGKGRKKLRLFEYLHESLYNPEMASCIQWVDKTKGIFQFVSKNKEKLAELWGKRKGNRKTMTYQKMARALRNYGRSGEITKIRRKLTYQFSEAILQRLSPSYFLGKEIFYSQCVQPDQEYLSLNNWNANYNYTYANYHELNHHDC
Particulars: protein: recombinant; tags: N-terminal GST; dsDNA, one strand shown. The procedure, abridged:
as §1

Another assay concerns the target ELF4 (Homo sapiens, UniProt Q99607 1-663). The conditions noted are these: protein: recombinant; tags: N-terminal GST; dsDNA, one strand shown. The procedure, abridged: as §1
In the next assay the target is T3, ELK4 (Homo sapiens, UniProt P28324-2 1-405).
T3 sequence: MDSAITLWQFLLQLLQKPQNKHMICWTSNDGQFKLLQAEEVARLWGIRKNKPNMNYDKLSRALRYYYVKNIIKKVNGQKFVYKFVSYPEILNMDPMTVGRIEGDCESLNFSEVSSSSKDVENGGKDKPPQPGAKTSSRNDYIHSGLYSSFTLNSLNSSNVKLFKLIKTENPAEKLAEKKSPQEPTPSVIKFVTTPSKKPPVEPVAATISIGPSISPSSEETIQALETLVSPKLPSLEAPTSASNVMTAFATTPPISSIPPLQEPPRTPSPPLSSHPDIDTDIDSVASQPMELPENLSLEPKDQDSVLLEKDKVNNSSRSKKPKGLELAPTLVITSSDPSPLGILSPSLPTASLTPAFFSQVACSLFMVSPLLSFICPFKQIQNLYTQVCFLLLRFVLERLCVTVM
The conditions noted are these: protein: recombinant; tags: N-terminal GST; dsDNA, one strand shown. The procedure, abridged:
as §1

The target in a further assay is T4, ETV2 (Homo sapiens, UniProt O00321 1-342).
T4 sequence: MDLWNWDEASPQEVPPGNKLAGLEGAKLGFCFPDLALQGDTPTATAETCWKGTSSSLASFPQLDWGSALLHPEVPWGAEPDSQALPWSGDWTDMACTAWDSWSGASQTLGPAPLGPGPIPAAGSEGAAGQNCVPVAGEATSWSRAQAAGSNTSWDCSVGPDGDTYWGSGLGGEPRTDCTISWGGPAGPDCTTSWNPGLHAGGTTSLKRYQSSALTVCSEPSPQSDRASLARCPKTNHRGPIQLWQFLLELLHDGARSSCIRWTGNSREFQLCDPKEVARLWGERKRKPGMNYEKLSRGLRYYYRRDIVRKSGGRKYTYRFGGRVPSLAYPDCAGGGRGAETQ
Particulars: protein: recombinant; tags: N-terminal GST; dsDNA, one strand shown. In a few lines: as §1

The next assay deals with T5, ELF3 (Homo sapiens, UniProt P78545 1-371).
T5 sequence: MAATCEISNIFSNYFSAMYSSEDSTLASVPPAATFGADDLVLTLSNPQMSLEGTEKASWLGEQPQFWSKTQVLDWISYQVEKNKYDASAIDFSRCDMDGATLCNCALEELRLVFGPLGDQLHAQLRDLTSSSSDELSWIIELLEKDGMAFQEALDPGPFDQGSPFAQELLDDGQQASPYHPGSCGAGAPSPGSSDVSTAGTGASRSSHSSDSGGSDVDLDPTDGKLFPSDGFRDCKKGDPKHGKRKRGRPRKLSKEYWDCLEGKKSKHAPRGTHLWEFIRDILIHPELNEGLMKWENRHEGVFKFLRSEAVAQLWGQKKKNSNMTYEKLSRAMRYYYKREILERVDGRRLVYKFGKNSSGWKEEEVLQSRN
The conditions noted are these: protein: recombinant; tags: N-terminal GST; dsDNA, one strand shown. The procedure, abridged: as §1

The target of another assay is CRX (Homo sapiens, UniProt O43186 1-299). Particulars: protein: recombinant; tags: N-terminal GST; dsDNA, one strand shown. In a few lines: as §1
For another assay, the target named is ETV1 (Homo sapiens, UniProt P50549 1-477). The conditions noted are these: protein: recombinant; tags: N-terminal GST; dsDNA, one strand shown. The procedure, abridged:
as §1

Chain of ELF4 (Q99607 whole entry): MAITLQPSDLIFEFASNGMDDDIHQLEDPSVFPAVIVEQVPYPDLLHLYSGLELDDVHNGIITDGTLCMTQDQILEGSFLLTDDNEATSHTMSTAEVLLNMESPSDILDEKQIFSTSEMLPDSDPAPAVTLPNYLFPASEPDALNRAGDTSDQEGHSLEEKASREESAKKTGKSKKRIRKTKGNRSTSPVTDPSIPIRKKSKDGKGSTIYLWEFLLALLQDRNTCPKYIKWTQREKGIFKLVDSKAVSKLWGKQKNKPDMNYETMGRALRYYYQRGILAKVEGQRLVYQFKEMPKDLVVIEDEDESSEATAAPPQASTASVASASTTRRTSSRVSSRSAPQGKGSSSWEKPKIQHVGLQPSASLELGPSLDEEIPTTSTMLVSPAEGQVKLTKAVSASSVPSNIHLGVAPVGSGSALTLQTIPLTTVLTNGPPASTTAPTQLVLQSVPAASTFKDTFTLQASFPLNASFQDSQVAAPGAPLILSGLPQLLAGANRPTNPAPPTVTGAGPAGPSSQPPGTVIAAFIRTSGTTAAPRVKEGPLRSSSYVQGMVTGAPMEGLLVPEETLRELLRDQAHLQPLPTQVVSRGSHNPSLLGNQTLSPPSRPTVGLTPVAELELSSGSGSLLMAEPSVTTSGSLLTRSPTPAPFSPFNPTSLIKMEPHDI
Chain of CRX (O43186 whole entry): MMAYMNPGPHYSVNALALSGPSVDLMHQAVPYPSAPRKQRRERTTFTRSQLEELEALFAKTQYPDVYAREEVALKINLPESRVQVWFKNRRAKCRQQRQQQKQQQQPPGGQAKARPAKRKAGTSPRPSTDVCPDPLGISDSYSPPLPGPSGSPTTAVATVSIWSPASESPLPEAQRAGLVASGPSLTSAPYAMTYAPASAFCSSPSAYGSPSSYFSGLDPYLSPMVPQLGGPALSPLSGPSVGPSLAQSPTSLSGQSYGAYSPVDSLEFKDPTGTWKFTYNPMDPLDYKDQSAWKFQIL
Chain of ETV5 (P41161 whole entry): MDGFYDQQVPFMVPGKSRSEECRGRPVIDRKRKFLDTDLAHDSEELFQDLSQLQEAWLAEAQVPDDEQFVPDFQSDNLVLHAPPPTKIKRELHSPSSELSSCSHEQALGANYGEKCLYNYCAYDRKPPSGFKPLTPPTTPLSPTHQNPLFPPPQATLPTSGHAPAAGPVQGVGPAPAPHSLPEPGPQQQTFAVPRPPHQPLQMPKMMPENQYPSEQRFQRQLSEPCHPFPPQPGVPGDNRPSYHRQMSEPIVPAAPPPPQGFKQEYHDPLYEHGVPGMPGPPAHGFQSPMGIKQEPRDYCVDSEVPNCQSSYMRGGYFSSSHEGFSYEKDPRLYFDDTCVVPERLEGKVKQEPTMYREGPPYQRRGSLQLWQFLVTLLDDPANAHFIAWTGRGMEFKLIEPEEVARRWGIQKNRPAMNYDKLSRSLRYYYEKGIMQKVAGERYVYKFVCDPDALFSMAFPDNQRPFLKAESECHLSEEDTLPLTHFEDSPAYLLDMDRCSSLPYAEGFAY
Chain of HSF1 (Q00613 whole entry): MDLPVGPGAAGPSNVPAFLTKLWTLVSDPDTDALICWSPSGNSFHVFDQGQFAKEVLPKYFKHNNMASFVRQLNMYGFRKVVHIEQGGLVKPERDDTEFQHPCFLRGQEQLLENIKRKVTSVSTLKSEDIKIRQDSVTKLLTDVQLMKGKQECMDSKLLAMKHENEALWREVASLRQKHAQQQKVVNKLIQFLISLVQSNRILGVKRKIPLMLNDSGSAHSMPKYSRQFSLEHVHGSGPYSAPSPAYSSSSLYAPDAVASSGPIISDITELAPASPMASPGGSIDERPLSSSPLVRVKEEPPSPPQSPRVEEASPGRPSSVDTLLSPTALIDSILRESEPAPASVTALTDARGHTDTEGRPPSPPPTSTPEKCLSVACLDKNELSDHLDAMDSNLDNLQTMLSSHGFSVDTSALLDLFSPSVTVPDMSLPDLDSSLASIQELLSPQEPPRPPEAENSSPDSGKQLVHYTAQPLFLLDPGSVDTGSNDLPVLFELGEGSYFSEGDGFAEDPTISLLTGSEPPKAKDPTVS
Chain of ETV1 (P50549 whole entry): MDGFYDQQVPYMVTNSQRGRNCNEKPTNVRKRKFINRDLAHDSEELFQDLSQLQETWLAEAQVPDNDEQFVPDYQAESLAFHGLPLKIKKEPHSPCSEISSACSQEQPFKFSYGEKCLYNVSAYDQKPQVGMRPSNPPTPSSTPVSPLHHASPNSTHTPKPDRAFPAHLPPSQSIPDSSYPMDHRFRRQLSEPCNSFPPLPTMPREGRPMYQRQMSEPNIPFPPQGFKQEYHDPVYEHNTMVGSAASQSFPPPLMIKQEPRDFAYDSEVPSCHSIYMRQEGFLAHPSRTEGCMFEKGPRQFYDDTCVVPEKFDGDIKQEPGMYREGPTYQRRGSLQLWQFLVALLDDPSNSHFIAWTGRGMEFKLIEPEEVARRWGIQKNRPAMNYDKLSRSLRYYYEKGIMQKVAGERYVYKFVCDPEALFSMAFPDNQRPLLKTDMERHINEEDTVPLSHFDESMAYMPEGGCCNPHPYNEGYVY

Turning to AATTAG, the binding signal in the assay with FEV was 1.07 fold enrichment (6-mer frequency, TF over GST control); in the assay with ETV5 it was 1.12 fold enrichment (6-mer frequency, TF over GST control); in the assay with HSF1, 1.39 fold enrichment (6-mer frequency, TF over GST control); with SPIC, 1.08 fold enrichment (6-mer frequency, TF over GST control); with ELF4, 1.15 fold enrichment (6-mer frequency, TF over GST control); with ELK4, 1.14 fold enrichment (6-mer frequency, TF over GST control). The binding signal was 1.12 fold enrichment (6-mer frequency, TF over GST control) with ETV2; 1.13 fold enrichment (6-mer frequency, TF over GST control) in the assay with ELF3; 1.69 fold enrichment (6-mer frequency, TF over GST control) with CRX; 1.14 fold enrichment (6-mer frequency, TF over GST control) with ETV1.
As to TTGTGT, the binding signal with FEV was 1.15 fold enrichment (6-mer frequency, TF over GST control); with ETV5 it was 1.14 fold enrichment (6-mer frequency, TF over GST control); with HSF1, 1.05 fold enrichment (6-mer frequency, TF over GST control); with SPIC, 1.04 fold enrichment (6-mer frequency, TF over GST control); with ELF4 it was 1.2 fold enrichment (6-mer frequency, TF over GST control); in the assay with ELK4 it was 1.28 fold enrichment (6-mer frequency, TF over GST control). In addition, the binding signal is 1.29 fold enrichment (6-mer frequency, TF over GST control) with ETV2; 1.14 fold enrichment (6-mer frequency, TF over GST control) with ELF3; 1.12 fold enrichment (6-mer frequency, TF over GST control) in the assay with CRX; 1.09 fold enrichment (6-mer frequency, TF over GST control) with ETV1.
As for ACCTTA, the binding signal with FEV was 1.27 fold enrichment (6-mer frequency, TF over GST control); with ETV5, 1.23 fold enrichment (6-mer frequency, TF over GST control); with HSF1, 1.19 fold enrichment (6-mer frequency, TF over GST control); with SPIC it was 1.11 fold enrichment (6-mer frequency, TF over GST control); with ELF4 it was 1.24 fold enrichment (6-mer frequency, TF over GST control); with ELK4 it was 1.32 fold enrichment (6-mer frequency, TF over GST control). In addition, the binding signal in the assay with ETV2 was 1.32 fold enrichment (6-mer frequency, TF over GST control); in the assay with ELF3, 1.22 fold enrichment (6-mer frequency, TF over GST control); with CRX, 1.43 fold enrichment (6-mer frequency, TF over GST control); with ETV1 it was 1.4 fold enrichment (6-mer frequency, TF over GST control).
For CCTTAC, the binding signal with FEV is 1.21 fold enrichment (6-mer frequency, TF over GST control); with ETV5 it was 1.36 fold enrichment (6-mer frequency, TF over GST control); with HSF1 it was 1.15 fold enrichment (6-mer frequency, TF over GST control); with SPIC, 1.22 fold enrichment (6-mer frequency, TF over GST control); with ELF4 it was 1.38 fold enrichment (6-mer frequency, TF over GST control); with ELK4 it was 1.13 fold enrichment (6-mer frequency, TF over GST control). Moreover, the binding signal was 1.33 fold enrichment (6-mer frequency, TF over GST control) in the assay with ETV2; 1.34 fold enrichment (6-mer frequency, TF over GST control) in the assay with ELF3; 1.17 fold enrichment (6-mer frequency, TF over GST control) with CRX; 1.21 fold enrichment (6-mer frequency, TF over GST control) in the assay with ETV1.
In the case of TTTGAT, the binding signal in the assay with FEV is 1.17 fold enrichment (6-mer frequency, TF over GST control); with ETV5, 1.23 fold enrichment (6-mer frequency, TF over GST control); in the assay with HSF1 it was 1.37 fold enrichment (6-mer frequency, TF over GST control); with SPIC, 1.26 fold enrichment (6-mer frequency, TF over GST control); with ELF4 it was 1.22 fold enrichment (6-mer frequency, TF over GST control); with ELK4, 1.2 fold enrichment (6-mer frequency, TF over GST control). In addition, the binding signal with ETV2 is 1.22 fold enrichment (6-mer frequency, TF over GST control); with ELF3, 1.18 fold enrichment (6-mer frequency, TF over GST control); in the assay with CRX, 1.6 fold enrichment (6-mer frequency, TF over GST control); with ETV1 it was 1.25 fold enrichment (6-mer frequency, TF over GST control).
As to AAAAAT, the binding signal with FEV was 1.27 fold enrichment (6-mer frequency, TF over GST control); with ETV5 it was 1.3 fold enrichment (6-mer frequency, TF over GST control); with HSF1, 1.5 fold enrichment (6-mer frequency, TF over GST control); with SPIC it was 1.25 fold enrichment (6-mer frequency, TF over GST control); with ELF4 it was 1.38 fold enrichment (6-mer frequency, TF over GST control); with ELK4 it was 1.31 fold enrichment (6-mer frequency, TF over GST control). Also, the binding signal was 1.49 fold enrichment (6-mer frequency, TF over GST control) with ETV2; 1.25 fold enrichment (6-mer frequency, TF over GST control) with ELF3; 1.4 fold enrichment (6-mer frequency, TF over GST control) in the assay with CRX; 1.26 fold enrichment (6-mer frequency, TF over GST control) in the assay with ETV1.
Consider ATGAAA, for which the binding signal with FEV was 1.13 fold enrichment (6-mer frequency, TF over GST control); with ETV5 it was 1.12 fold enrichment (6-mer frequency, TF over GST control); with HSF1, 1.16 fold enrichment (6-mer frequency, TF over GST control); in the assay with SPIC, 1.24 fold enrichment (6-mer frequency, TF over GST control); in the assay with ELF4, 1.2 fold enrichment (6-mer frequency, TF over GST control); in the assay with ELK4, 1.21 fold enrichment (6-mer frequency, TF over GST control). Also, the binding signal with ETV2 was 1.15 fold enrichment (6-mer frequency, TF over GST control); with ELF3, 1.19 fold enrichment (6-mer frequency, TF over GST control); with CRX it was 1.08 fold enrichment (6-mer frequency, TF over GST control); with ETV1, 1.2 fold enrichment (6-mer frequency, TF over GST control).

For the origin of these results see publication PMC7862700, “An all-to-all approach to the identification of sequence-specific readers for epigenetic DNA modifications on cytosine”.
